According to the supplement of paper PMC10849652:
The full data set covers some 7,900 targets. This sample favours those with a hit. About 0.6% of all pairs of compound and target were hits. Unmarked numbers belong to inactive results.

Assays:
Experiment in all cases: log2 fold change, soluble protein after heating vs DMSO (PISA); higher = thermal stabilisation; K562 cells, 10 uM, 30 min; active = over 0.2 and 3.5 SD of the protein, either way, in both replicates (recomputed)
erlotinib = compound: C#Cc1cccc(Nc2ncnc3cc(OCCOC)c(OCCOC)cc23)c1 [erlotinib]
Outline: (§1)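 K562 cells (2×10^6 cells/mL) were treated with 10 μM compound for 30 min, and aliquots were heated for 3 min over 48°C-58°C. Pooled aliquots were extracted in PBS with 0.5% NP-40 at 4°C, and the supernatant after 21,000xg for 90 min was measured by TMTpro 16plex LC-MS/MS with channel sums equalised. Reported thermal stability, relative to control samples and from duplicates, is a log2 fold change.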

[1] = compound: C/C(=N\NC(=O)C1=CC(=CC=C1)S(=O)(=O)N2CCOCC2)/C3=C(C=CC(=C3)Cl)O
Outline: as §1

[2] = compound: C1=CC(=C(C=C1Cl)C2=NC3=NC=CN=C3C(=N2)NC4=CC=NC=C4)F
Outline: as §1

[3] = compound: C1=CC(=CC=C1C2=NC3=C(N2)C=C(C=C3)C(=O)N)OC4=CC=C(C=C4)Cl
Outline: as §1

[4] = compound: C1=CC2=C(C=CC(=C2)/C=C\3/C(=O)NC(=NCC4=CC=CS4)S3)N=C1
Outline: as §1

[5] = compound: C1=CC2=NC=CN=C2C=C1/C=C/3\C(=O)NC(=O)S3
Outline: as §1

[6] = compound: C1=CC=C2C(=C1)C3=NNC4=CC=CC(=C43)C2=O
Outline: as §1

[7] = compound: C1=CC=C(C=C1)C2=NC(=C(N2)C3=CC=NC=C3)C4=CC(=C(C=C4)Cl)O
Outline: as §1

[8] = compound: C1CCN(C1)C(=O)NC2=CC=CC(=C2)NC3=NC=C(C(=N3)NCCC4=CN=CN4)Br
Outline: as §1

[9] = compound: C1CN(CCC1(CC2=CC=C(C=C2)Cl)N)C3=NC=NC4=C3C=CN4
Outline: as §1

## MORC2 (UniProt Q9Y6X9)
erlotinib
  log2 fold change: 0.105
[1]
  log2 fold change: 0.033
[2]
  log2 fold change: -0.027
[3]
  log2 fold change: 0.051
[4]
  log2 fold change: 0.148
[5]
  log2 fold change: -0.097
[6]
  log2 fold change: 0.421

## NOSIP (UniProt Q9Y314)
Chain of UniProt Q9Y314 (Q9Y314 whole entry, looked up): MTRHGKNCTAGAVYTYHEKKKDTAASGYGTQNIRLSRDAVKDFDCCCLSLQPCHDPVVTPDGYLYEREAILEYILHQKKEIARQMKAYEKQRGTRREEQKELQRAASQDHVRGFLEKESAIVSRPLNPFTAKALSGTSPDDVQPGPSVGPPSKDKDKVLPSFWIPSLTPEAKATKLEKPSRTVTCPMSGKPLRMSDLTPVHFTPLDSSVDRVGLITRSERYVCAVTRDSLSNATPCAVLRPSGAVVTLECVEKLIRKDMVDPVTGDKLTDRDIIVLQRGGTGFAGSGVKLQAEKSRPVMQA
erlotinib
  log2 fold change: 0.062
[1]
  log2 fold change: 0.16
[2]
  log2 fold change: 0.049
[3]
  log2 fold change: -0.05
[4]
  log2 fold change: -0.041
[5]
  log2 fold change: 0.039
[7]
  log2 fold change: -0.033
[6]
  log2 fold change: -0.03
[8]
  log2 fold change: -0.234
[9]
  log2 fold change: -0.249

## MON2 isoform 5 (UniProt Q7Z3U7)
erlotinib
  log2 fold change: 0.034
[1]
  log2 fold change: 0.034
[2]
  log2 fold change: 0.072
[3]
  log2 fold change: -0.019
[4]
  log2 fold change: 0.016
[5]
  log2 fold change: 0.015
[7]
  log2 fold change: 0.015
[6]
  log2 fold change: 0.007
[8]
  log2 fold change: -0.019
[9]
  log2 fold change: 0.004

## NFATC3 (UniProt Q12968)
Chain of UniProt Q12968 (Q12968 whole entry, looked up): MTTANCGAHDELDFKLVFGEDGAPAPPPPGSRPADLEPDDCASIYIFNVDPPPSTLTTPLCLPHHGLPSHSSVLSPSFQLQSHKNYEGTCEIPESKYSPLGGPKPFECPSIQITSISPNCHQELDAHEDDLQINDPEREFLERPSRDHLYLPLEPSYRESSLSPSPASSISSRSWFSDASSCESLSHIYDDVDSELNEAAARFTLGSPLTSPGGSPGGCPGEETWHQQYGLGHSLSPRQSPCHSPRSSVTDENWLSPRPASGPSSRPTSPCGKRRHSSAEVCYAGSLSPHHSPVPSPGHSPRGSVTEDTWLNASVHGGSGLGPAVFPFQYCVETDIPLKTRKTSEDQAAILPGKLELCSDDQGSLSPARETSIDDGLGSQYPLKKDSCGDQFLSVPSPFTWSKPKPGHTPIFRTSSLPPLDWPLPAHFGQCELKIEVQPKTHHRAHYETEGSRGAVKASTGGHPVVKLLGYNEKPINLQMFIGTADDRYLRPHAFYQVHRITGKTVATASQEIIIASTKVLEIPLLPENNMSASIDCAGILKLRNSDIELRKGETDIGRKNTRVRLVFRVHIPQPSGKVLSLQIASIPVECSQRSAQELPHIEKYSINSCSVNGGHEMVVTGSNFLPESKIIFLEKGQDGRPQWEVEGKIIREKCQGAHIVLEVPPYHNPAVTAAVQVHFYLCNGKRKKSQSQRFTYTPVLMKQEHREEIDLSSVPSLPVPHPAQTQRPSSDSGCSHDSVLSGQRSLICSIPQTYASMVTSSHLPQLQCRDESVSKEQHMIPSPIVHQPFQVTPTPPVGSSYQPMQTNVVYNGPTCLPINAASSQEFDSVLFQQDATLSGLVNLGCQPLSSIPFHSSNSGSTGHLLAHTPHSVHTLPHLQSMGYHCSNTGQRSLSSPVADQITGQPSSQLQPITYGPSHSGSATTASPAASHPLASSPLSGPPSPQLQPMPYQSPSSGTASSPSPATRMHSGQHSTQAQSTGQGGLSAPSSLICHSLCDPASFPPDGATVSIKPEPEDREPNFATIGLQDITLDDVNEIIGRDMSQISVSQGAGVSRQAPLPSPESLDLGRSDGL
erlotinib
  log2 fold change: 0.121
[1]
  log2 fold change: 0.197
[2]
  log2 fold change: 0.024
[3]
  log2 fold change: 0
[4]
  log2 fold change: 0.039
[5]
  log2 fold change: -0.013
[7]
  log2 fold change: -0.019
[6]
  log2 fold change: -0.101
[8]
  log2 fold change: -0.01
[9]
  log2 fold change: -0.027

## NUDT1 (UniProt P36639)
erlotinib
  log2 fold change: 0.164
[1]
  log2 fold change: -0.018
[2]
  log2 fold change: 0.135
[3]
  log2 fold change: -0.068
[4]
  log2 fold change: 0
[5]
  log2 fold change: -0.032
[7]
  log2 fold change: 0.055
[6]
  log2 fold change: 0.187
[8]
  log2 fold change: -0.009
[9]
  log2 fold change: 1.01 (active)

## NIBAN1 (UniProt Q9BZQ8)
erlotinib
  log2 fold change: 0.014
[1]
  log2 fold change: 0.103
[2]
  log2 fold change: -0.022
[3]
  log2 fold change: 0.017
[4]
  log2 fold change: 0.058
[5]
  log2 fold change: -0.009
[7]
  log2 fold change: -0.005
[6]
  log2 fold change: -0.047
[8]
  log2 fold change: -0.017
[9]
  log2 fold change: -0.06

## NOP58 (UniProt Q9Y2X3)
erlotinib
  log2 fold change: -0.013
[1]
  log2 fold change: 0.001
[2]
  log2 fold change: -0.332
[3]
  log2 fold change: -0.001
[4]
  log2 fold change: -0.043
[5]
  log2 fold change: 0.034
[7]
  log2 fold change: -0.055
[6]
  log2 fold change: -0.126
[8]
  log2 fold change: -0.156
[9]
  log2 fold change: -0.143

## MT-ND2 (UniProt P03891)
erlotinib
  log2 fold change: -0.067
[1]
  log2 fold change: -0.063
[3]
  log2 fold change: 0.062
[4]
  log2 fold change: -0.108
[5]
  log2 fold change: 0.104
[7]
  log2 fold change: 0.116
[6]
  log2 fold change: 0.044
[8]
  log2 fold change: -0.016
[9]
  log2 fold change: -0.093

## NUMA1 (UniProt Q14980)
Chain of UniProt Q14980 (Q14980 whole entry, looked up): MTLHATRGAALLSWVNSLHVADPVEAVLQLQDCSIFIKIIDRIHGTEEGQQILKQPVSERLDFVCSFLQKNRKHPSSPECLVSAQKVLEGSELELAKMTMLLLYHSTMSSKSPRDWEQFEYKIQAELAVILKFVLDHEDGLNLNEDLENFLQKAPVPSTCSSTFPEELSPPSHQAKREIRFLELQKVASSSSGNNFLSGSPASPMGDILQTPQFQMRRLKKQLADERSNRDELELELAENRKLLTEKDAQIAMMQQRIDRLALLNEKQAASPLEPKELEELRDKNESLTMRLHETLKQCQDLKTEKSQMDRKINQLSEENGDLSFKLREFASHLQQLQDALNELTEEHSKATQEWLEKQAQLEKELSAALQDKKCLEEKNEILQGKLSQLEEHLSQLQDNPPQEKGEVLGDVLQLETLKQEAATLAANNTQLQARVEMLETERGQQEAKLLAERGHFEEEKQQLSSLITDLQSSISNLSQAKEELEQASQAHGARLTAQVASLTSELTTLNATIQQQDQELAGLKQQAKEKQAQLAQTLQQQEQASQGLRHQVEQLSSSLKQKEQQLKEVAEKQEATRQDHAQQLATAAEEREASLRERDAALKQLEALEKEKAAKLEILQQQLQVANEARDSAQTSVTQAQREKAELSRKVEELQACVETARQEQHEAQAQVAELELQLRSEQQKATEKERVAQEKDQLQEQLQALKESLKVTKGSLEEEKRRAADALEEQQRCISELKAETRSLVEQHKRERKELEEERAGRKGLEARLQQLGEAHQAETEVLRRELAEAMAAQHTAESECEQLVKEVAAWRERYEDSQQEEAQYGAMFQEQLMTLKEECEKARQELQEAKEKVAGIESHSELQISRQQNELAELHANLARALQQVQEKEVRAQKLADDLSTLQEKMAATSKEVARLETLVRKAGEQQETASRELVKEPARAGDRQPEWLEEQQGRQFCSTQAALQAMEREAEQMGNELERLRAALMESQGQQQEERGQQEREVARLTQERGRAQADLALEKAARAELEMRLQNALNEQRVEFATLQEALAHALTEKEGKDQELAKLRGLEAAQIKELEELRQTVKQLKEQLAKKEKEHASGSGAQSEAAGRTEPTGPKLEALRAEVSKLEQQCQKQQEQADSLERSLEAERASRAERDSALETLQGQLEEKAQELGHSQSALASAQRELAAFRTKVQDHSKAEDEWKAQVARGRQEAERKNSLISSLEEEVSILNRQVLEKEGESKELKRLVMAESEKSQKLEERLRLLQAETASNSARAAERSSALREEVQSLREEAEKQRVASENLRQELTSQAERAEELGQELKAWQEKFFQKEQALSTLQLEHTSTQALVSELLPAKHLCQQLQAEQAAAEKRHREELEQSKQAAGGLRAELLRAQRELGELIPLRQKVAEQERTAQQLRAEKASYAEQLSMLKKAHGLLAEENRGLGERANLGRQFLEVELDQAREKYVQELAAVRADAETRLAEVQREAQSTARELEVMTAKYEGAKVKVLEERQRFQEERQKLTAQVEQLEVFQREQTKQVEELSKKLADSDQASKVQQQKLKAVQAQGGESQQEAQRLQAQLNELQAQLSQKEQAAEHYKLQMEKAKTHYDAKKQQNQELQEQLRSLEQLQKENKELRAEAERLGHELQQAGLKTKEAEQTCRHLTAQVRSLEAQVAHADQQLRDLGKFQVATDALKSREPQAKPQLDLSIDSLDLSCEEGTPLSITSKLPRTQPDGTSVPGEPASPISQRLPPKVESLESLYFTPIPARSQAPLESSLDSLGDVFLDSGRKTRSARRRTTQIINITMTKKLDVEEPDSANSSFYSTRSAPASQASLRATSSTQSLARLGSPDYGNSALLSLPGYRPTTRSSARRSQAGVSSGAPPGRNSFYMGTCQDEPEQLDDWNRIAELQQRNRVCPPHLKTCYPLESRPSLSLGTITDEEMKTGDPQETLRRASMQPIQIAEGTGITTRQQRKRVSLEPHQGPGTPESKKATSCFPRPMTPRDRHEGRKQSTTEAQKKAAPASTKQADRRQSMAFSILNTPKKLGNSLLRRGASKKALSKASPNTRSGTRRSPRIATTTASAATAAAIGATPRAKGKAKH
erlotinib
  log2 fold change: -0.03
[1]
  log2 fold change: -0.006
[2]
  log2 fold change: -0.109
[3]
  log2 fold change: 0.017
[4]
  log2 fold change: 0.02
[5]
  log2 fold change: 0.019
[7]
  log2 fold change: 0.031
[6]
  log2 fold change: -0.054
[8]
  log2 fold change: -0.055
[9]
  log2 fold change: -0.211

## MKNK1 (UniProt Q9BUB5)
erlotinib
  log2 fold change: 0.305 (active)
[1]
  log2 fold change: 0.09
[2]
  log2 fold change: -0.05
[3]
  log2 fold change: 0
[4]
  log2 fold change: 0.011
[5]
  log2 fold change: 0.081
[7]
  log2 fold change: -0.028
[6]
  log2 fold change: 0.001
[8]
  log2 fold change: -0.051
[9]
  log2 fold change: -0.066

## NR2C2AP isoform 2 (UniProt Q86WQ0)
Chain of UniProt Q86WQ0 (Q86WQ0 whole entry, looked up): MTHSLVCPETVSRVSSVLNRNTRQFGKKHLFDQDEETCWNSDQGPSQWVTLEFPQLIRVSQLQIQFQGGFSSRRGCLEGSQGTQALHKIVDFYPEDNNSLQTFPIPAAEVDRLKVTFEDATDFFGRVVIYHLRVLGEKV
erlotinib
  log2 fold change: 0.032
[1]
  log2 fold change: 0.028
[2]
  log2 fold change: -0.013
[3]
  log2 fold change: 0.048
[4]
  log2 fold change: 0.041
[5]
  log2 fold change: 0.026
[7]
  log2 fold change: -0.08
[6]
  log2 fold change: -0.134
[8]
  log2 fold change: -0.089
[9]
  log2 fold change: -0.013

## NAA11 (UniProt Q9BSU3)
erlotinib
  log2 fold change: -0.023
[1]
  log2 fold change: -0.012
[2]
  log2 fold change: -0.033
[3]
  log2 fold change: 0.06
[4]
  log2 fold change: 0.158
[5]
  log2 fold change: -0.207
[7]
  log2 fold change: -0.023
[6]
  log2 fold change: -0.032
[8]
  log2 fold change: -0.108
[9]
  log2 fold change: 0.167

## NDUFA9 (UniProt Q16795)
erlotinib
  log2 fold change: -0.031
[1]
  log2 fold change: 0.035
[2]
  log2 fold change: 0.059
[3]
  log2 fold change: 0.03
[4]
  log2 fold change: 0.031
[5]
  log2 fold change: -0.016
[7]
  log2 fold change: 0.025
[6]
  log2 fold change: 0.047
[8]
  log2 fold change: 0.005
[9]
  log2 fold change: 0.024

## NOP53 (UniProt Q9NZM5)
erlotinib
  log2 fold change: -0.201
[1]
  log2 fold change: -0.272
[2]
  log2 fold change: -0.231
[3]
  log2 fold change: 0.005
[4]
  log2 fold change: -0.298
[5]
  log2 fold change: 0.036
[7]
  log2 fold change: -0.147
[6]
  log2 fold change: -0.121
[8]
  log2 fold change: 0.058
[9]
  log2 fold change: -0.387

## NUP160 (UniProt Q12769)
erlotinib
  log2 fold change: 0.001
[1]
  log2 fold change: 0.022
[2]
  log2 fold change: 0.01
[3]
  log2 fold change: -0.024
[4]
  log2 fold change: -0.006
[5]
  log2 fold change: 0.045
[7]
  log2 fold change: -0.017
[6]
  log2 fold change: -0.091
[8]
  log2 fold change: -0.085
[9]
  log2 fold change: -0.025

## MXRA7 (UniProt P84157)
Chain of UniProt P84157 (P84157 whole entry, looked up): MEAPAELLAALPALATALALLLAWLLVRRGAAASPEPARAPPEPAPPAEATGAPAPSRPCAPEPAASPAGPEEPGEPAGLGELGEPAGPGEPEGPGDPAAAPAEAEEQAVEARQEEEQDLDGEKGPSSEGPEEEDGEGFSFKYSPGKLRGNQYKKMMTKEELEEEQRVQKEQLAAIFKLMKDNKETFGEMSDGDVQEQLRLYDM
erlotinib
  log2 fold change: -0.052
[1]
  log2 fold change: -0.109
[2]
  log2 fold change: -0.083
[3]
  log2 fold change: 0.047
[4]
  log2 fold change: -0.067
[5]
  log2 fold change: 0.018
[7]
  log2 fold change: -0.033
[6]
  log2 fold change: 0.037
[8]
  log2 fold change: -0.038
[9]
  log2 fold change: 0.013

## NUDT21 (UniProt O43809)
Chain of UniProt O43809 (O43809 whole entry, looked up): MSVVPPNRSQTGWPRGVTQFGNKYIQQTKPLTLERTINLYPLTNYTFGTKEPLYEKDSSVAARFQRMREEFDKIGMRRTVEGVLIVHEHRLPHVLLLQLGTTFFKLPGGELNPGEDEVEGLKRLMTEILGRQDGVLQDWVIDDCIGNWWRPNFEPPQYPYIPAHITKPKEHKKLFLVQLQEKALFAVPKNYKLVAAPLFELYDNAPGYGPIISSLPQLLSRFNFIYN
erlotinib
  log2 fold change: -0.02
[1]
  log2 fold change: 0.07
[2]
  log2 fold change: -0.127
[3]
  log2 fold change: 0.047
[4]
  log2 fold change: -0.035
[5]
  log2 fold change: -0.015
[7]
  log2 fold change: -0.026
[6]
  log2 fold change: 0.008
[8]
  log2 fold change: 0.003
[9]
  log2 fold change: -0.089

## MRPS26 (UniProt Q9BYN8)
erlotinib
  log2 fold change: -0.081
[1]
  log2 fold change: 0.004
[2]
  log2 fold change: 0.004
[3]
  log2 fold change: 0.157
[4]
  log2 fold change: 0.038
[5]
  log2 fold change: 0.088
[7]
  log2 fold change: -0.042
[6]
  log2 fold change: 0.06
[8]
  log2 fold change: -0.19
[9]
  log2 fold change: 0.024

## NDUFAF6 (UniProt Q330K2)
erlotinib
  log2 fold change: 0.028
[1]
  log2 fold change: -0.009
[2]
  log2 fold change: 0.059
[3]
  log2 fold change: 0.058
[4]
  log2 fold change: 0.071
[5]
  log2 fold change: 0.12
[7]
  log2 fold change: 0.065
[6]
  log2 fold change: -0.051
[8]
  log2 fold change: 0.049
[9]
  log2 fold change: 0.074

## NTMT1 (UniProt Q9BV86)
Chain of UniProt Q9BV86 (Q9BV86 whole entry, looked up): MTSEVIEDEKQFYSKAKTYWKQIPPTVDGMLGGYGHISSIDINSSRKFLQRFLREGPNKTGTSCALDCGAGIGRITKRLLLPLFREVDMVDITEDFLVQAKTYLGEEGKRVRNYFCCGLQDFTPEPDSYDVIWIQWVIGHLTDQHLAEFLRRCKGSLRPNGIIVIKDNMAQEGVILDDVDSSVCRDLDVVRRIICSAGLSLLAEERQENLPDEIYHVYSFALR
erlotinib
  log2 fold change: 0.039
[1]
  log2 fold change: 0.13
[2]
  log2 fold change: 0.086
[3]
  log2 fold change: 0.002
[4]
  log2 fold change: 0.039
[5]
  log2 fold change: 0.032
[7]
  log2 fold change: 0.006
[6]
  log2 fold change: 0.086
[8]
  log2 fold change: -0.101
[9]
  log2 fold change: 0.151

## NA isoform 3 (UniProt Q4G0T1)
erlotinib
  log2 fold change: 0.019
[1]
  log2 fold change: 0
[3]
  log2 fold change: 0.01
[4]
  log2 fold change: 0.11
[5]
  log2 fold change: -0.035
[7]
  log2 fold change: 0.014
[6]
  log2 fold change: 0.047
[8]
  log2 fold change: 0.058
[9]
  log2 fold change: 0.071

## NSDHL (UniProt Q15738)
Chain of UniProt Q15738 (Q15738 whole entry, looked up): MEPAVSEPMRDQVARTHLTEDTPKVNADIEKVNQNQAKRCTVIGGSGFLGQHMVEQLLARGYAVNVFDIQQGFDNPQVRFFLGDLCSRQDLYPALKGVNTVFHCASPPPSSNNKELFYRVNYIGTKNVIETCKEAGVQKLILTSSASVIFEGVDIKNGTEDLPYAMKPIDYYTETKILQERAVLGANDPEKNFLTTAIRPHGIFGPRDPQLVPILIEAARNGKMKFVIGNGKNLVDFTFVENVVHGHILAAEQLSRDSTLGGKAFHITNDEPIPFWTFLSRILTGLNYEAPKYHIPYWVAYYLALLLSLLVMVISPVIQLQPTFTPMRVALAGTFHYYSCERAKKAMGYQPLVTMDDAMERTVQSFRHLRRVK
erlotinib
  log2 fold change: -0.007
[1]
  log2 fold change: 0.107
[2]
  log2 fold change: 0.047
[3]
  log2 fold change: 0.021
[4]
  log2 fold change: 0
[5]
  log2 fold change: -0.149
[7]
  log2 fold change: 0.065
[6]
  log2 fold change: 0.059
[8]
  log2 fold change: -0.039
[9]
  log2 fold change: -0.005

## MLST8 (UniProt Q9BVC4)
Chain of UniProt Q9BVC4 (Q9BVC4 whole entry, looked up): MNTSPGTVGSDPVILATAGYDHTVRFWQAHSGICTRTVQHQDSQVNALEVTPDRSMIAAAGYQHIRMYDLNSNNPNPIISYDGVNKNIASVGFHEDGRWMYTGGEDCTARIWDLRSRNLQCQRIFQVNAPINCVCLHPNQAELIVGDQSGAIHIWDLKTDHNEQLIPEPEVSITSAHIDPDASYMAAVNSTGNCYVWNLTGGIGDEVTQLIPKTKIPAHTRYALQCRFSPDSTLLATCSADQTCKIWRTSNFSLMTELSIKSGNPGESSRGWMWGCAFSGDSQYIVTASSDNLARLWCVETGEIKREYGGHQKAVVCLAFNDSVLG
erlotinib
  log2 fold change: -0.021
[1]
  log2 fold change: 0.049
[2]
  log2 fold change: -0.004
[3]
  log2 fold change: 0.102
[4]
  log2 fold change: 0.116
[5]
  log2 fold change: -0.026
[6]
  log2 fold change: -0.111
[8]
  log2 fold change: -0.035
[9]
  log2 fold change: -0.105
